Experimental data: PubChem BioAssay (EPA / NIEHS)
Inconclusive results are not listed. Activity calls are given as the source filed them. The calls were made as follows, unless noted: active = hit-call score of the fitted dose curve at least 0.9, where 1 is the maximum; inactive = score below 0.9.

What was measured:
[1] = IUF_NPC1a_proliferation_area_72hr: Leibniz Research Institute for Environmental Medicine (IUF) 72-hour Neural Progenitor Cell Proliferation Area Assay (NPC1a) (AID 2284208)
In short: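 hNPC spheres (human fetal cortex, GW 16-19), one per poly-Hema U-bottom well; EGF+FGF medium; dosed day 0, no re-dosing; 72 h, 37C, 5% CO2; phase-contrast sphere area; DMSO = baseline; minus-GF = positive ctrl.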

[2] = IUF_NPC1_viability_72hr: Viability Assessment at 72 hours in the Leibniz Research Institute for Environmental Medicine (IUF) Neural Progenitor Cell Proliferation Assay (NPC1) (AID 2284209)
In short: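 Human fetal-cortex neural progenitor spheres (0.25–0.35 mm, one per well) grown in EGF/FGF proliferation medium at 37C, pH 7.2-7.6, exposed 72 h without renewal; viability read as alamar blue resazurin-to-resorufin fluorescence relative to DMSO.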

[3] = CCTE_Mundy_HCI_Cortical_Synap_Neur_Matur_NeuriteSpotCountPerNeuriteLength: CCTE's Synaptogenesis and Neurite Maturation Assay in rat cortical cells for Neurite Spot Count per Neurite Length, Mundy Lab (AID 2284210)
In short: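 Rat primary cortical cultures, AraC added at DIV 5 to suppress glia; chemical exposure from DIV 7 to DIV 12. Fixed cells stained for MAP2 and synaptophysin plus Hoechst; synaptophysin puncta per neurite length quantified by high-content imaging, relative to DMSO.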

[4] = CCTE_Mundy_HCI_Cortical_Synap_Neur_Matur_BPCount: CCTE's Synaptogenesis and Neurite Maturation Assay in rat cortical cells for Branch Point Count, Mundy Lab (AID 2284211)
In short: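 Branch point number is quantified by automated imaging of fluorescently labelled neurites and synapses in rat primary cortical neurons exposed from DIV 7 to DIV 12. Activity is analysed relative to DMSO negative control.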

[5] = CCTE_Mundy_HCI_Cortical_NOG_NeuriteCount: CCTE's Neurite Outgrowth Assay in rat cortical cells for Neurite Count, Mundy Lab (AID 2284212);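 also: cells fixed about two days after chemical exposure began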
In short: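 Neurite number per cell from high-content imaging of betaIII-tubulin immunostaining, with Hoechst nuclear counterstain.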

[6] = CCTE_Mundy_HCI_Cortical_NOG_NeuriteLength: CCTE's Neurite Outgrowth Assay in rat cortical cells for Neurite Length, Mundy Lab (AID 2284213);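 also: neurites imaged about 48 to 50 h after chemical exposure began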
In short: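 Neurite length was read by high-content imaging of βIII-tubulin-labelled neurites in rat primary cortical cultures. Activity was fitted relative to DMSO.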

[7] = CCTE_Mundy_HCI_Cortical_Synap_Neur_Matur_NeuriteLength: CCTE's Synaptogenesis and Neurite Maturation Assay in rat cortical cells for Neurite Length, Mundy Lab (AID 2284214)
In short: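 Rat primary cortical cells were plated, treated with AraC at DIV 5 to arrest glial growth, then chemical-dosed with media change at DIV 7 through DIV 12. Fixed cells stained for MAP2, synaptophysin and Hoechst; neurite length quantified by high-content imaging.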

[8] = CCTE_Mundy_HCI_Cortical_Synap_Neur_Matur_NeuriteSpotCountPerNeuron: CCTE's Synaptogenesis and Neurite Maturation Assay in rat cortical cells for Neurite Spot Count per Neuron Count, Mundy Lab (AID 2284215)
In short: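 Read-out: neurite-associated synaptophysin puncta per neuron, imaged by high-content analysis after MAP2, synaptophysin and Hoechst staining. Rat primary cortical cultures, dosed DIV 7 through DIV 12; DMSO served as baseline.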

[9] = CCTE_Mundy_HCI_Cortical_Synap_Neur_Matur_SynapseCount: CCTE's Synaptogenesis and Neurite Maturation Assay in rat cortical cells for Synapse Count, Mundy Lab (AID 2284218)
In short: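 Rat primary cortical cells in 96-well plates received AraC at DIV 5 and were dosed with chemicals at DIV 7 with media change, through DIV 12 (288.33 h). Synapses per neuron counted by high-content imaging of MAP2/synaptophysin/Hoechst staining, versus DMSO baseline.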

[10] = CCTE_Mundy_HCI_hN2_NOG_NeuriteLength: CCTE's Neurite Outgrowth Assay in human hN2 cells for Neurite Length, Mundy Lab (AID 2284220; active = hit-call score of the fitted dose curve at least 0.9, where 1 is the maximum)
In short: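 Read-out is neurite length from high-content imaging of βIII-tubulin/Alexa Fluor-488-labelled neurons, referenced to DMSO controls.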

[11] = CCTE_Mundy_HCI_hN2_NOG_NeuronCount: CCTE's Neurite Outgrowth Assay in human hN2 cells for Neuron Count, Mundy Lab (AID 2284221; active = hit-call score of the fitted dose curve at least 0.9, where 1 is the maximum)
In short: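 Read-out is the number of betaIII-tubulin-positive neurons imaged by automated high-content analysis, with DMSO as negative control.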

[12] = CCTE_Mundy_HCI_Cortical_Synap_Neur_Matur_NeuriteCount: CCTE's Synaptogenesis and Neurite Maturation Assay in rat cortical cells for Neurite Count, Mundy Lab (AID 2284222)
In short: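 Primary rat cortical cells were plated, treated with AraC at DIV 5, then exposed to chemicals from DIV 7 through DIV 12. After fixation and immunostaining for MAP2 and synaptophysin, imaging quantified neurites, with DMSO as the negative control.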

[13] = CCTE_Mundy_HCI_Cortical_Synap_Neur_Matur_CellBodySpotCount: CCTE's Synaptogenesis and Neurite Maturation Assay in rat cortical cells for Cell Body Spot Count, Mundy Lab (AID 2284223)
In short: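 Read-out: cell body-associated synaptophysin puncta per neuron, imaged after MAP2, synaptophysin and Hoechst staining. Rat cortical cells, AraC DIV 5, chemical dosing DIV 7, fixation DIV 12. Activity fitted in positive direction relative to DMSO baseline.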

[14] = UKN4_HCS_LUHMES_cell_viability: Viability Assessment in the University of Konstanz (UKN) Leist Lab Neurite Outgrowth Assay in human LUHMES cells (UKN4) (AID 2284232)
In short: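 LUHMES cells differentiated 2 days, replated without cAMP/GDNF, then exposed to compounds for 24 h from attachment. Viability read by high-content fluorescence imaging after 30 min live-staining with H-33342 and calcein-AM; bidirectional fit relative to DMSO baseline.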

[15] = UKN2_HCS_IMR90_cell_viability: Viability Assessment in the University of Konstanz (UKN) Leist Lab Neural Crest Cell Migration Assay in human induced IMR90 Pluripotent Stem Cells (UKN2) (AID 2284233);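 also: viability of neural crest cells differentiated from IMR90 iPSC measured by calcein-AM fluorescence imaging; cells exposed to compound for 24 h after a 24 h migration phase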
In short: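 Neural crest cells derived from IMR90 iPSC migrate into a stopper-free zone for 24 h in EGF/FGF medium, then are exposed to compound for 24 h. Viability assessed by calcein-AM and Hoechst staining with high-content imaging, fitted bidirectionally versus DMSO.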

[16] = CCTE_Mundy_HCI_Cortical_NOG_BPCount: CCTE's Neurite Outgrowth Assay in rat cortical cells for Branch Point Count, Mundy Lab (AID 2284237);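 also: branch points counted about two days after chemical exposure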
In short: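 Measured 50.33 h after dosing, this morphology endpoint uses rat primary cortical cultures labelled for betaIII-tubulin. Branch points are quantified by high-content imaging, with DMSO as negative control and baseline.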

[17] = CCTE_Mundy_HCI_hNP1_Casp3_7: CCTE's Caspase-Glo 3/7 Assay in human neuroprogenitor cells for Apoptosis, Mundy Lab (AID 2284240)
In short: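 Luminescent caspase-3/7 readout, 26.5 h post-dose, in human neural progenitor cells from WA09 embryonic stem cells. Cells grew 40–44 h at 37 °C, 5% CO2 before chemical addition. Activity analysed as signal increase over DMSO baseline.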

[18] = CCTE_Mundy_HCI_hNP1_CellTiter: CCTE's Cell Titer-Glo 2 Assay in human neuroprogenitor cells for Viability, Mundy Lab (AID 2284241; active = hit-call score of the fitted dose curve at least 0.9, where 1 is the maximum)
In short: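 Viability read as luminescent ATP content (CellTiter-Glo, 30 min room temperature) twenty-four hours after dosing, relative to DMSO. Cells: WA09-derived hNP1 neuroprogenitors on poly-L-ornithine/laminin, plated 40 to 44 hours before chemical.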

[19] = CCTE_Mundy_HCI_Cortical_Synap_Neur_Matur_NeuronCount: CCTE's Synaptogenesis and Neurite Maturation Assay in rat cortical cells for Neuron Count, Mundy Lab (AID 2284242; active = hit-call score of the fitted dose curve at least 0.9, where 1 is the maximum;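 also: hits reduce neuron count versus DMSO baseline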)
In short: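 Rat primary cortical cells received AraC at DIV 5 to arrest glia, then were dosed with chemicals at DIV 7 through DIV 12. Fixed cells were stained for nuclei, MAP2 and synaptophysin, and neurons were counted by high-content imaging relative to DMSO.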

[20] = IUF_NPC2c_oligodendrocyte_migration_120hr: Leibniz Research Institute for Environmental Medicine (IUF) 120-hour Neural Progenitor Cell Migration Assay for Oligodendrocyte Migration (NPC2c) (AID 2284297);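 also: O4-positive oligodendrocyte migration distance divided by radial glia migration distance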
In short: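 hNPC spheres (GW 16-19 cortex), PDL/laminin, DMEM/F12 3:1 + 1% N2, 37C. Dosing day 0–5, half feed day 3, DMSO ≤0.1%. Fixed 120 h; O4 ICC + Hoechst, HCI. Readout: mean oligodendrocyte distance from sphere edge / radial glia distance.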

[21] = IUF_NPC2a_radial_glia_migration_120hr: Leibniz Research Institute for Environmental Medicine (IUF) 120-hour Neural Progenitor Cell Migration Assay for Radial Glia Migration (NPC2a) (AID 2284298)
In short: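 Hoechst-stained nuclei imaged at 120 h; algorithm maps sphere core by densest nuclei, sets migration edge at density threshold, gives radial glia migration distance (um) per well vs DMSO. hNPC spheres (0.3 mm), PDL/laminin, DMEM/F12 3:1 + 1% N2.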

[22] = IUF_NPC2a_radial_glia_migration_72hr: Leibniz Research Institute for Environmental Medicine (IUF) 72-hour Neural Progenitor Cell Migration Assay for Radial Glia Migration (NPC2a) (AID 2284299)
In short: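 Human fetal cortex (GW 16-19) neural progenitor spheres, 0.3 mm, plated on poly-D-lysine/laminin in N2 differentiation medium with compound from day 0. Radial glia migration distance (um, sphere core edge to migration edge) measured manually in four directions on 72 h brightfield images; well mean used.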

[23] = IUF_NPC2b_neuronal_migration_120hr: Leibniz Research Institute for Environmental Medicine (IUF) 120-hour Neural Progenitor Cell Migration Assay for Neuron Migration (NPC2b) (AID 2284300)
In short: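 hNPC spheres, PDL/laminin, DMEM:F12 3:1 + 1% N2, 37C/5% CO2; 7 concentrations + solvent control (DMSO ≤0.1%), 5 d exposure, half-feed day 3. Fix 120 h, TUBB3 ICC, HCI: mean neuron migration distance ÷ glia distance.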

[24] = IUF_NPC3_neuronal_differentiation_120hr: Leibniz Research Institute for Environmental Medicine (IUF) 120-hour Neuronal Differentiation Assay (NPC3) (AID 2284301)
In short: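 Human fetal (GW 16-19) neural progenitor spheres (0.3 mm) plated on poly-D-lysine/laminin in N2 differentiation medium, exposed 120 h at 37C with half-medium renewal day 3; 7 concentrations. TUBB3+ cells as % of Hoechst nuclei, CNN-identified; DMSO baseline.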

[25] = IUF_NPC5_oligodendrocyte_differentiation_120hr: Leibniz Research Institute for Environmental Medicine (IUF) 120-hour Oligodendrocyte Differentiation Assay (NPC5) (AID 2284304; active = hit-call score of the fitted dose curve at least 0.9, where 1 is the maximum;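 also: primary human fetal neural progenitor spheres plated to migrate and differentiate; share of O4-positive cells among Hoechst nuclei found by CNN image analysis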)
In short: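 hNPC spheres, fetal cortex GW 16-19; PDL/laminin, DMEM:F12 3:1 + 1% N2, 37C/5% CO2; 7 concentrations + solvent control, 5 d exposure, half-change day 3. Readout: %O4+ of Hoechst+ nuclei in migration area, CNN classification; DMSO baseline.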

[26] = IUF_NPC4_neurite_area_120hr: Leibniz Research Institute for Environmental Medicine (IUF) 120-hour Neuronal Morphology Assay for Neurite Area (NPC4) (AID 2284305; active = hit-call score of the fitted dose curve at least 0.9, where 1 is the maximum)
In short: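 Human fetal neural progenitor spheres (0.3 mm) plated on poly-D-lysine/laminin in N2 differentiation medium, exposed 120 h (7 concentrations, DMSO ≤0.1%, half-medium refresh day 3). Fixed, TUBB3 immunostained; mean neurite area per neuron by Omnisphero skeletonization.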

[27] = IUF_NPC2-5_cytotoxicity_72hr: Cytotoxicity Assessment at 72 hours in the Leibniz Research Institute for Environmental Medicine (IUF) Neural Progenitor Cell Migration and Differentiation Assay for Cytotoxicity (NPC2-5) (AID 2284306; active = hit-call score of the fitted dose curve at least 0.9, where 1 is the maximum;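 also: LDH release into supernatant measured by resorufin fluorescence marking membrane damage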)
In short: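 Human fetal primary neural progenitor spheres (0.3 mm) plated on poly-D-lysine/laminin in N2 differentiation medium, exposed from day 0 at 37C. LDH-dependent resazurin-to-resorufin fluorescence in supernatant at 72 h; 7 concentrations, DMSO at most 0.1%.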

[28] = IUF_NPC2-5_cytotoxicity_120hr: Cytotoxicity Assessment at 120 hours in the Leibniz Research Institute for Environmental Medicine (IUF) Neural Progenitor Cell Migration and Differentiation Assay (NPC2-5) (AID 2284307; active = hit-call score of the fitted dose curve at least 0.9, where 1 is the maximum)
In short: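 hNPC spheres on PDL/laminin, N2 medium, 37C; 7 concs + solvent control, DMSO ≤0.1%; 5-day exposure, half medium changed day 3. LDH in supernatant at 120 h, resazurin→resorufin fluorescence, gain-of-signal.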

[29] = IUF_NPC2-5_cell_number_120hr: Cell Number Assessment at 120 hours in the Leibniz Research Institute for Environmental Medicine (IUF) Neural Progenitor Cell Migration and Differentiation Assay (NPC2-5) (AID 2284308);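 also: count of Hoechst-stained nuclei in migration zone around plated human neural progenitor spheres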
In short: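 Hoechst-stained nuclei within the migration area were counted by automated high content imaging after 120 h. Single hNPC spheres differentiated on poly-D-lysine/laminin in DMEM/F12 (3:1) with 1% N2, compound present throughout, DMSO ≤0.1%.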

[30] = IUF_NPC2-5_viability_120hr: Viability Assessment at 120 hours in the Leibniz Research Institute for Environmental Medicine (IUF) Neural Progenitor Cell Migration and Differentiation Assay (NPC2-5) (AID 2284312)
In short: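 Human fetal neural progenitor spheres (0.3 mm) plated on poly-D-lysine/laminin in N2 differentiation medium, exposed 120 h with half-medium refresh at day 3. Viability by alamar blue resazurin fluorescence; 7 concentrations, DMSO max 0.1%.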

[31] = IUF_NPC1_cytotoxicity_72hr: Cytotoxicity Assessment at 72 hours in the Leibniz Research Institute for Environmental Medicine (IUF) Neural Progenitor Cell Proliferation Assay (NPC1) (AID 2284332; active = hit-call score of the fitted dose curve at least 0.9, where 1 is the maximum;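 also: rising LDH signal means more cytotoxicity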)
In short: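 Single human fetal cortex neural progenitor spheres (GW 16-19, 0.25-0.35 mm) in EGF/FGF proliferation medium were exposed to compound for 72 h at 37C without renewal. Medium LDH release was read as resorufin fluorescence and fitted as gain-of-signal.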

Measured: AC50

Brc1ccc(Oc2ccc(Br)cc2Br)c(Br)c1
active: [3] 4.11 µM | [4] 3.98 µM | [5] 23.6 µM | [6] 25.2 µM | [7] 4.59 µM | [8] 8.25 µM | [9] 8.79 µM | [10] 8.87 µM | [11] 4.6 µM | [12] 5.14 µM | [14] 41.5 µM | [16] 25.6 µM | [19] 7.42 µM | [25] 10.4 µM
inactive: [1] | [2] | [13] | [15] | [17] | [18] | [20] | [21] | [22] | [23] | [24] | [26] | [27] | [28] | [29] | [30] | [31]
